Our source for the z-score and composite z-score values is PubChem BioAssay.

Each structure is given as a SMILES string. Active and inactive are the calls of the source.

Assay [1] in a line: optical density shifts of acrAB sulA E. coli – strain DRC41, OD650, 48 h, E. coli filamentation inducer project, primary screen (AID 1152).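 Also: E. coli MC1000 strain DRC41 lacking acrAB efflux pump and sulA.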 The conditions noted are these: higher = more signal, called active from +8 up or from −8 down.
Assay [2] in a line: probe aLefty1 binding on compound microarray – biochemical, small-molecule microarray, 635/667 nm fluorescence, primary screen (AID 1153).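 Also: score merges spot fluorescence with signal-to-noise ratio from the scanned slide images.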 To be noted: higher = more signal.
Assay [3] is described as follows: plasmodial surface anion channel blockers, osmotic lysis – cell-based, P. falciparum Indochina, OD700, 1 h, primary screen (AID 1154). The conditions noted are these: P. falciparum Indochina infected RBC osmotic lysis, higher = more signal, called active from +8 up or from −8 down.
Assay [4] in a line: plasmodial surface anion channel blockers, osmotic lysis – cell-based, P. falciparum Indochina, OD700, 2 h, primary screen (AID 1155).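 Also: lysis reports solute entry through the parasite surface anion channel PSAC.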 To be noted: P. falciparum Indochina infected erythrocytes, higher = more signal, called active from +8 up or from −8 down.
The nature of assay [5]: changes in parasitized red cell lysis, either direction – P. falciparum Indochina, OD700, 3 h, PSAC antagonist project, primary screen (AID 1156). To be noted: P. falciparum-infected erythrocytes, osmotic lysis, higher = more signal, called active from +8 up or from −8 down.
A short description of assay [6]: plasmodial surface anion channel blockers, osmotic lysis – cell-based, P. falciparum Indochina, OD700, 18 h, primary screen (AID 1157). The conditions noted are these: P. falciparum Indochina infected erythrocytes, osmotic lysis OD700, 18 h; higher = more signal, called active from +8 up or from −8 down.
A short description of assay [7]: S6 kinase pathway phospho-S6 level changes – cell-based, A549, cytoblot, luminescence, serum-stimulated, primary screen (AID 1158).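 Also: serum-stimulated A549 lung adenocarcinoma cells; signal is phosphorylated S6 detected by cytoblot immunostaining with HRP secondary.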 The conditions noted are these: 5 h, higher = more signal.
The target in assay [8] is NADPH oxidase 2 (Homo sapiens) (UniProt P04839). Description: compounds shifting NOX2 Amplex Red fluorescence – cell-based, HEK293-NOX2, PMA-stimulated, NOX inhibitor project, primary screen (AID 1159). Also: test concentration not given here. The conditions noted are these: 45 min, higher = more signal, called active from +8 up or from −8 down.
For assay [9], the target named is NADPH oxidase 4 (Homo sapiens) (UniProt Q9NPH5). The assay is described as follows: compounds shifting NOX4 Amplex Red fluorescence – cell-based, HEK293-NOX4, tetracycline-induced, NOX inhibitor project, primary screen (AID 1160). The conditions noted are these: HEK293-NOX4, Amplex Red H2O2 fluorescence, 45 min; higher = more signal, called active from +8 up or from −8 down.

The target in assay [10] is NADPH oxidase 5 (Homo sapiens) (UniProt Q96PH1). Description: compounds shifting NOX5 Amplex Red fluorescence – cell-based, HEK293-NOX5, NOX inhibitor project, primary screen (AID 1161). The conditions noted are these: HEK293-NOX5, ionomycin, 45 min, higher = more signal.
Assay [11] in a line: compound effects on lung adenocarcinoma cell viability – A549, calcein-AM fluorescence, 48 h, basal, profiling panel (AID 1162). Also: test concentration not given here. To be noted: higher = more signal.
The nature of assay [12]: compound effects on differentiated 3T3-L1 adipocyte viability – cell-based, 3T3-L1 adipocytes, calcein-AM fluorescence, 48 h, basal, profiling panel (AID 1163). Also: test concentration not given here. To be noted: 3T3-L1 adipocytes viability, higher = more signal.
The nature of assay [13]: compound effects on hepatocellular carcinoma cell viability – HepG2, calcein-AM fluorescence, 48 h, basal, profiling panel (AID 1164). Also: test concentration not given here. To be noted: higher = more signal.
A short description of assay [14]: compound effects on multiple myeloma cell viability – MM1S, calcein-AM fluorescence, 48 h, basal, profiling panel (AID 1165).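 Also: viability of MM1S multiple myeloma cells under basal unstimulated conditions; test concentration not given here.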 To be noted: higher = more signal.
The nature of assay [15]: calcein-AM signal in unstimulated myeloma cells – cell-based, calcein-AM fluorescence, 48 h, PK04 Diversity Set, profiling panel (AID 1166).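 Also: cells grown under basal conditions without added stimulus; test concentration not given here.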 To be noted: RPMI8226 myeloma viability, higher = more signal.
A short description of assay [16]: JC-1 mitochondrial signal, unstimulated HepG2 cells – cell-based, JC-1 fluorescence, 24 h, 100 nL compound, profiling panel (AID 1167). Also: test concentration not given here. To be noted: HepG2 mitochondrial potential, higher = more signal.
A short description of assay [17]: JC-1 mitochondrial signal, unstimulated adipocytes – cell-based, JC-1 fluorescence, 3T3-L1 adipocytes, 24 h, 100 nL compound, profiling panel (AID 1168). Also: test concentration not given here. To be noted: JC-1 mitochondrial fluorescence, higher = more signal, called active from +8 up or from −8 down.
Assay [18] is described as follows: JC-1 mitochondrial signal, unstimulated myeloma cells – cell-based, JC-1 fluorescence, RPMI8226, 24 h, 100 nL compound, profiling panel (AID 1169). Also: test concentration not given here. To be noted: JC-1 mitochondrial potential fluorescence, higher = more signal.
A short description of assay [19]: JC-1 mitochondrial signal, unstimulated MM1S myeloma – cell-based, JC-1 fluorescence, 24 h, 100 nL compound, profiling panel (AID 1170). Also: test concentration not given here. The conditions noted are these: MM1S mitochondrial potential, higher = more signal.
A short description of assay [20]: resazurin metabolic signal in A549 cells – cell-based, resazurin fluorescence, 24 h, PK04 Diversity Set, profiling panel (AID 1171). Also: test concentration not given here. To be noted: A549 viability, higher = more signal, called active from +8 up or from −8 down. Background: Alamar Blue is a resazurin reagent that responds to reducing activity.

NADPH oxidase 4 (Homo sapiens), sequence (Q9NPH5 whole entry, looked up): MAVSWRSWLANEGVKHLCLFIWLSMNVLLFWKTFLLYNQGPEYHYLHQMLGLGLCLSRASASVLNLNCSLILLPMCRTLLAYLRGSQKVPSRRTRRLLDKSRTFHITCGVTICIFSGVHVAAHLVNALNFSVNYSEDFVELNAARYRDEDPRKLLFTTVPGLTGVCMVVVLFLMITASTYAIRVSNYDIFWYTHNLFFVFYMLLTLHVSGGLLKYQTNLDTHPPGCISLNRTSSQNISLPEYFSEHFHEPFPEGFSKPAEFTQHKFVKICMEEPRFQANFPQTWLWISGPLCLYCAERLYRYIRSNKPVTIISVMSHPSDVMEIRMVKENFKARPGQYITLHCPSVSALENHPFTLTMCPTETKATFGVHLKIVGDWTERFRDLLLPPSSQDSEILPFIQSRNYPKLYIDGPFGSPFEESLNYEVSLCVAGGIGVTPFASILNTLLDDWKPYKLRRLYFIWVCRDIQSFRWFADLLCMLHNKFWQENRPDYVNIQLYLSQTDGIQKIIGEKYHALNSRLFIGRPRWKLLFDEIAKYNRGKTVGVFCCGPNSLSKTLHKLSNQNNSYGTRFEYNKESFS
NADPH oxidase 2 (Homo sapiens), sequence (P04839 whole entry, looked up): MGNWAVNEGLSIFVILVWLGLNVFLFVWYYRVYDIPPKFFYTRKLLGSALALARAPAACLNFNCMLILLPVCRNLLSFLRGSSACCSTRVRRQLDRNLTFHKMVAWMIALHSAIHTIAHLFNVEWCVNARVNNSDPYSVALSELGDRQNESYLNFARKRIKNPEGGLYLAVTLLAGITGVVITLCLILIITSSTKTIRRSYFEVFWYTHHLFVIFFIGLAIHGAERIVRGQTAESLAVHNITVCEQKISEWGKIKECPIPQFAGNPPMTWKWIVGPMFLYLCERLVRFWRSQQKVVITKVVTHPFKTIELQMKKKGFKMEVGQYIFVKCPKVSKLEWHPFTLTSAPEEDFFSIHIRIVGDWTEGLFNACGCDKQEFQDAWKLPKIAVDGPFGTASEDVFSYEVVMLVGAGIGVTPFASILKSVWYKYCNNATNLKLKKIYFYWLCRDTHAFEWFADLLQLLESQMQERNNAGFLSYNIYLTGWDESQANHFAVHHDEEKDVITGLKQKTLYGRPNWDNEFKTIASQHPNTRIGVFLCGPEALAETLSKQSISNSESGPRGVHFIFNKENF
NADPH oxidase 5 (Homo sapiens), sequence (Q96PH1 whole entry, looked up): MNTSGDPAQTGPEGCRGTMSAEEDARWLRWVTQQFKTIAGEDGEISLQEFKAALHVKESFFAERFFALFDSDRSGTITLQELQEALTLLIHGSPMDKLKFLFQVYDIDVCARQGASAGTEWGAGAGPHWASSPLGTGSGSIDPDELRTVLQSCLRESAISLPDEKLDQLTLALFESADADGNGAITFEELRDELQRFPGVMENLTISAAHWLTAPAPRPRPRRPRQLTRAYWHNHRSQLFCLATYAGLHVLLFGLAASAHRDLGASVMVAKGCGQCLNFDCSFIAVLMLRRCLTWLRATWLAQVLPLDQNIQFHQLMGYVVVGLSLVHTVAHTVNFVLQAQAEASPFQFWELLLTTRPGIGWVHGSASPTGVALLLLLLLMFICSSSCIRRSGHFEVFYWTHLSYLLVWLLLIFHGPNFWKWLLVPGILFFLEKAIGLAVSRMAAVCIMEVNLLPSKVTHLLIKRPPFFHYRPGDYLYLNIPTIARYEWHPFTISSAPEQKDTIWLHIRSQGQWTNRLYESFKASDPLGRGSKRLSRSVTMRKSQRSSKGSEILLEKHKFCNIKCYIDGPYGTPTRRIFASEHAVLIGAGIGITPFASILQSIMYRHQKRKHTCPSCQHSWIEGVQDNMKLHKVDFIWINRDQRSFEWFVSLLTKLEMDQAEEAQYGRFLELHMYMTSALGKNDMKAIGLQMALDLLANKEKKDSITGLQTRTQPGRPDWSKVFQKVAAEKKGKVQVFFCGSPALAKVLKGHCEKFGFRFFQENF

Take `C[n+]1ccc(-c2ccc(CO)cc2)cc1`: the z-score in assay [1] is 0.209 (inactive); in assay [3], -0.8 (inactive); in assay [4], -0.376 (inactive); in [5], -1.05 (inactive); in [6], -0.0148 (inactive); in assay [7], -0.6. Moreover, the z-score in assay [8] is -0.225 (inactive); in [9] it was -0.0911 (inactive); in assay [10] it was -3.04; in [11] it was -1.45; in [12], -0.84; in [13], -0.0981. Moreover, the z-score in assay [14] was -0.31; in [15], -0.196; in assay [16], -1.04; in assay [17], -0.872 (inactive); in [18] it was -0.634; in assay [19] it was 0.236. For the same molecule, the z-score in assay [20] was -0.939 (inactive). Moreover, the composite z-score in assay [2] is -0.0303.
On to `CO[C@@H]1COC(=O)[C@H](CCSC)NC(=O)CC=C[C@@H](C)COC(=O)CCC[C@H]1C`, for which the z-score is 0.337 (inactive) in [1]; 19.7 (active) in assay [3]; 3.14 (inactive) in assay [4]; 2.07 (inactive) in [5]; 1.18 (inactive) in assay [6]; 0.016 in [7]. Besides, the z-score was -1.12 (inactive) in [8]; 0.369 (inactive) in assay [9]; -0.918 in assay [10]; 0.471 in assay [11]; -0.304 in assay [12]; -0.764 in assay [13]. For the same molecule, the z-score in assay [14] is -0.38; in assay [15] it was -0.687; in [16], 1.95; in [17], -0.688 (inactive); in [18] it was -0.194; in assay [19] it was -0.0804. Besides, in assay [20], the z-score is 0.977 (inactive). In assay [2], this molecule showed a composite z-score of 0.729.
In the case of `CCOC(=O)[C@H](CC(C)C)NC(=O)CCC1CC(OC(=O)NCc2cccc3ccccc23)CC2(CCCC(COC(=O)NCCC(C)C)O2)O1` (stereo not given in full), the z-score in assay [1] was -0.64 (inactive); in assay [3], 22.7 (active); in assay [4], 6.81 (inactive); in assay [5], -0.861 (inactive); in assay [6], 0.78 (inactive); in assay [7], 2.49. For the same molecule, the z-score in [8] is 0.902 (inactive); in assay [9], 0.777 (inactive); in assay [10], 0.389; in assay [11], 2.25; in assay [12] it was 0.944; in assay [13] it was 0.312. For the same molecule, the z-score in assay [14] was -3.2; in [15], -1.05; in assay [16], 0.162; in [17], 0.199 (inactive); in assay [18] it was -0.17; in [19] it was -1.27. Moreover, the z-score in assay [20] was 0.169 (inactive). Further, the composite z-score in [2] came to 0.185.
On to `CCCNC(=O)OC[C@H]1O[C@H](CCON=C(C)C)C=C[C@@H]1Oc1ccc(OC)cc1`, for which the z-score in assay [1] was -1.21 (inactive); in [3], 0.683 (inactive); in assay [4], 0.411 (inactive); in [5], -0.551 (inactive); in [6] it was 0.367 (inactive); in assay [7], -0.131. Moreover, the z-score in assay [8] was -0.278 (inactive); in assay [9], 0.389 (inactive); in assay [10] it was -0.533; in assay [11] it was 0.171; in assay [12], 0.008; in [13], -0.0737. The z-score in [14] was -0.39; in [15], 0.0566; in [16], -1.57; in assay [17], -1.43 (inactive); in [18], 0.255; in assay [19] it was 0.276. Also, the z-score in [20] was 0.095 (inactive). The composite z-score in assay [2] was 0.209.
Take `CCOC(=O)[C@H](CC(C)C)NC(=O)CCC1CC(OC(=O)NCCc2ccc(F)cc2)CC2(CCCC(COC(=O)NCC(c3ccccc3)c3ccccc3)O2)O1` (stereo not given in full): the z-score in [1] was -1.18 (inactive); in assay [3], 4 (inactive); in assay [4], -0.523 (inactive); in assay [5], 0.784 (inactive); in assay [6] it was -0.316 (inactive); in assay [7], 0.0441. Besides, the z-score in assay [8] was 1.47 (inactive); in [9], 1.88 (inactive); in [10], 1.52; in assay [11], 0.0775; in assay [12], 0.0775; in [13] it was -0.912. Besides, the z-score in assay [14] was -0.325; in assay [15], 0.497; in [16] it was -0.898; in assay [17], -0.516 (inactive); in assay [18], 0.872; in [19], -0.019. For the same molecule, the z-score in assay [20] was 0.171 (inactive). In addition, the composite z-score in assay [2] is -0.147.
Regarding `C#CCCCON=C1C[C@@H](O)[C@@H](O)[C@@H]2[C@@H]3C(=O)N(CCC(=O)OCC)C(=O)[C@@H]3CC[C@H]12`, the z-score was 0.756 (inactive) in [1]; 1.08 (inactive) in assay [3]; -1.4 (inactive) in assay [4]; 0.792 (inactive) in [5]; -1.51 (inactive) in assay [6]; 1.76 in assay [7]. The z-score was -2.03 (inactive) in [8]; 0.213 (inactive) in assay [9]; -0.949 in assay [10]; 0.278 in [11]; 0.73 in assay [12]; 0.249 in assay [13]. Moreover, the z-score was -0.0993 in [14]; 0.111 in [15]; 0.0972 in assay [16]; -0.367 (inactive) in assay [17]; 0.0174 in assay [18]; -1.36 in assay [19]. In addition, the z-score in assay [20] is -1.11 (inactive). In [2], this molecule returned a composite z-score of 0.105.
As for `O=C(NN=C1C[C@@H](O)[C@@H](O)[C@@H]2[C@@H]3C(=O)N(C[C@@H]4CCCO4)C(=O)[C@@H]3CC[C@H]12)OCc1ccccc1`, the z-score in assay [1] is 0.801 (inactive); in assay [3], 1.35 (inactive); in [4] it was 0.278 (inactive); in [5], 0.284 (inactive); in assay [6], 0.404 (inactive); in [7], -0.249. The z-score in [8] was -0.92 (inactive); in [9], 0.0865 (inactive); in [10] it was -0.165; in assay [11], -0.0032; in assay [12] it was -0.0428; in [13], -0.718. Besides, the z-score in [14] is 0.338; in assay [15] it was -0.0238; in assay [16], -0.249; in assay [17], -0.0601 (inactive); in [18] it was 0.536; in assay [19] it was -0.853. Moreover, in [20], the z-score was -0.714 (inactive). The same molecule registered a composite z-score in assay [2] of 0.318.
Consider `CC=CC1=C(CO)C(=O)[C@@H]2O[C@@H]2C1=O`, for which the z-score is 0.33 (inactive) in assay [1]; -0.4 (inactive) in assay [3]; -0.344 (inactive) in assay [4]; -0.501 (inactive) in [5]; -0.267 (inactive) in assay [6]; -0.292 in assay [7]. Besides, the z-score is 2.08 (inactive) in assay [8]; -0.329 (inactive) in [9]; 0.846 in [10]; -0.912 in [11]; -1.18 in assay [12]; -0.88 in assay [13]. For the same molecule, the z-score in assay [14] was -3.5; in assay [15] it was -2.88; in assay [16], -1.86; in assay [17], -0.316 (inactive); in assay [18], -1; in assay [19] it was -2.1. In assay [20], the z-score was -0.315 (inactive). Also, in assay [2], the composite z-score is -0.202.
Consider `CCCCC#C[C@@H]1C=C[C@H](Oc2cc(OC)c(OC)c(OC)c2)[C@@H](COC(=O)OCC)O1`, for which the z-score was 0.525 (inactive) in assay [1]; 8.03 (active) in assay [3]; 0.673 (inactive) in assay [4]; -0.172 (inactive) in assay [5]; 0.0018 (inactive) in assay [6]; -0.153 in assay [7]. Also, the z-score was -1.82 (inactive) in assay [8]; 0.215 (inactive) in assay [9]; -2.66 in assay [10]; 1.75 in assay [11]; -0.931 in assay [12]; 0.928 in [13]. Besides, the z-score is -2.65 in [14]; -1.86 in [15]; -0.163 in assay [16]; 0.841 (inactive) in assay [17]; 0.23 in assay [18]; -0.254 in assay [19]. For the same molecule, the z-score in assay [20] was -0.108 (inactive). The composite z-score in [2] is -0.147.
